HIF activator – HIF pathway transcriptional activation | activation, % at 7.5 µM (by protocol) | 300,000 compounds, 0.32% hits | U2OS HRE-luciferase reporter, luminescence; normalized: DMSO 0%, desferrioxamine 100%;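 active = mean activation of at least 10% of the iron chelator positive control signal, with at least half of replicates also reaching 10%; inconclusive = mean and replicate majority disagree about reaching 10%; inactive = mean and most replicates under 10%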
ALR H2O2 inh – blocks human ALR sulfhydryl oxidase activity; P55789; purified ALR, DTT oxidation, H2O2 HRP-luminol luminescence; inhibition, % (concentration not given with the values); 290,000 compounds, 3.8% hits; AID 485317;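 active = mean replicate inhibition above about 79%, with every replicate also reaching it, limit read from the data; inconclusive = only one of the two criteria met; inactive = mean below limit and not every replicate reaching it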
Target sequence (P55789 whole entry, looked up): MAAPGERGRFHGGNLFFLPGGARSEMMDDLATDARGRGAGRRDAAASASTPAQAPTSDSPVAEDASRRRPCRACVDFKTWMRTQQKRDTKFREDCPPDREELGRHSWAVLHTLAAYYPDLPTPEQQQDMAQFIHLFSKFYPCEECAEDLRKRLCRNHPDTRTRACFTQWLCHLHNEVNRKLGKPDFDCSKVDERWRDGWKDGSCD
SUMO Mot1 rescue – inhibitors of SUMOylation pathway: yeast Mot1-301 growth rescue; S. cerevisiae Mot1-301 growth rescue, ATP luminescence, 38.5C; percent above DMSO median, 100 means doubled; growth rescue, % at 18.8 µM; 320,000 compounds, 1% hits; AID 2716;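 active = every valid replicate shows activation above 250% relative to neutral control wells; inactive = the rest, any valid replicate at or below 250%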;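 also: OY570 slx delta 5 strain wells were the positive control but not used for scaling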
AI-2 QS modul – modulators of Vibrio harveyi AI-2 quorum sensing system | Vibrio harveyi JMH597 AI-2 luminescence/OD600 ratio, 9 h; stronger effect = lower value; strain lacks LuxN and CqsS sensors; 0 = neutral-control median | activity change, % at 7.5 µM | 300,000 compounds, 0.4% hits; in the data active = activity change below about -75%, passing the limit was not always enough; inconclusive = no clear call, values can overlap the other calls;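 also: luminescence divided by OD600 gain over 9 h not by final OD600 alone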
Numbers without * were called inactive; ? = inconclusive; / = no result shown. Only some compounds are listed: those with a hit (about 4.8% of all), similar ones and a draw of the others.

SMILES	HIF activator	ALR H2O2 inh	SUMO Mot1 rescue	AI-2 QS modul
Cc1[nH]c2ccc(OCc3ccccc3)cc2c1CCN	0	12	4	7
COC(=O)c1ccccc1OP1(=O)COc2ccccc2OC1	0	99*	-2	1
CCN(CC)c1ccc(C=C2C(=O)NC(=S)NC2=O)cc1	-1	99*	6	33
O=C1NC(=S)N(c2ccc(Cl)cc2)C(=O)/C1=C/N1CCN(C(=O)c2ccco2)CC1	0	97*	5	12
Cc1ccc(-c2cc(-c3ccc(C)cc3)[n+](-c3ccc(C(=O)O)cc3)c(-c3ccc(C)cc3)c2)cc1	0	4	16	9
CCC(=NCCC(c1ccccc1)c1ccccc1)c1c(O)n(C)c(=O)n(C)c1=O	-1	-4	4	22
CCN1CCN(S(=O)(=O)c2ccc(Cl)c(C(=O)Nc3ccc(C(=O)N(CC)CC)cc3)c2)CC1	0	-2	-9	13
Cc1ccc(/C=C2\C(=O)NC(=O)N(CCc3ccc(F)cc3)C2=O)s1	0	96*	0	/
CC1(O)CCN2C(=O)CCc3cccc1c32 (stereo not given)	/	97*	104	/
COC(=O)C1=C(c2cccc(OCc3ccccc3)c2)C[C@@H]2CC[C@H]1N2C(=O)NCCOc1ccccc1	/	2	2	/
COC(=O)C1=C(c2ccc(Cl)c(C(F)(F)F)c2)C[C@@H]2CC[C@H]1N2C	/	-9	-14	/
Cc1cc(OCC(=O)N2C[C@H]3C[C@@H](C2)c2cccc(=O)n2C3)c2c(C)cc(=O)oc2c1	0	-9	1	25
O=[N+]([O-])c1ccc(O)c([N+](=O)[O-])c1	0	-5	-7	24
CN1CCN(c2ccc(N)cc2Cl)CC1	0	90*	-18	23
CC1CN=C(NCc2ccccc2Cl)S1 (stereo not given)	1	-13	-3	11
O=C(c1ccc2c(c1)N(Cc1ccccc1)CCS2)N1CCC2(CC1)OCCO2	1	85*	14	8
CCOP(=O)(OCC)C(O)c1ccc(N(C)C)cc1 (stereo not given)	1	86*	-6	27
C[C@H](N)CN1CCc2ccc(Br)cc21	0	99*	-1	18
O=C1NC(=S)N(C2CC2)C(=O)/C1=C/c1ccc2c(c1)CCN2CCCCl	0	98*	0	-44
CCS(=O)(=O)Nc1cccc(C(=C2CCCCC2)c2cnc[nH]2)c1	/	0	-3	/
Cc1nc2c(=O)n(C)c(=O)nc-2n(C)n1	-5	-37	-19	-95*
O=S(=O)(c1ccccc1)N1CCCCC1c1cccnc1 (stereo not given)	/	-8	248	6
CCCC/C(=N\O)c1c[nH]c2ccccc12	0	89*	-17	28
COC(=O)C1=C(c2ccc(OC(F)(F)F)cc2)C[C@@H]2CC[C@H]1N2C(=O)NCCOc1ccccc1Cl	/	0	31	/
CSc1ccc(CN2CCN(C(=O)COc3cccc(C)c3)CC2)cc1	0	-1	50	26
SMILES	HIF activator	ALR H2O2 inh	SUMO Mot1 rescue	AI-2 QS modul
C=CCN1C(=O)/C(=C/c2ccc(Br)s2)C(=O)NC1=S	0	8	-6	2
CC(=NCCN(C)C)c1c(O)n(Cc2ccccc2)c(=O)[nH]c1=O	0	0	-6	10
C=C1C(=O)O[C@@H]2C[C@@H](C)[C@@H]3C=CC(=O)[C@@]3(C)[C@@H](OC(=O)CC(=O)O[C@H]3[C@@H]4C(=C)C(=O)O[C@@H]4C[C@@H](C)[C@@H]4C=CC(=O)[C@]43C)[C@H]12	-6	6	-4	24
Cc1ccccc1-[n+]1c(-c2ccccc2)cc(-c2ccccc2)cc1-c1ccccc1	2	-10	-12	0
Cc1ccc(N2C(=O)NC(=O)/C(=C/c3ccc(-c4ccc(C(=O)O)c(Cl)c4)o3)C2=O)cc1	0	97*	-3	58
COc1ccccc1N1C(=O)NC(=O)/C(=C/c2ccc3c(c2)Cc2ccccc2-3)C1=O	0	3	8	10
CC(C)(O)C(=O)Nc1ccc([N+](=O)[O-])c(C(F)(F)F)c1	/	-7	-20	/
CCOP(=O)(C#CC(C)(C)C)C1(O)CCCCC1 (stereo not given)	98*	-1	198	19
CN(C)c1ccc(C(=O)c2ccc(N(C)C)cc2)cc1	1	8	-15	13
CN1CCN(c2ccc(Cl)cc2N)CC1	0	10	12	-1
O=C1NC(=O)N(Cc2ccccc2Cl)C(=O)/C1=C/c1cccs1	0	97*	-8	-5
NC(C(=O)O)c1cc(=O)[nH]o1 (stereo not given)	/	-5	105	/
CC(C)(C)N1C(=O)NC(=O)/C(=C\c2ccc3c(c2)CCN3CCCCl)C1=O	0	90*	-15	/
CCOC(=O)c1c(C)[nH]c(C)c1C(=O)C(Cc1ccccc1)N(C)C (stereo not given)	0	/	9	4
CC(=O)c1cccc(NC(=O)N2C[C@H]3C[C@@H](C2)c2cccc(=O)n2C3)c1	0	/	39	20
CC1(CCl)CN1S(=O)(=O)c1ccccc1 (stereo not given)	0	-1	10	0
CNC(=O)Oc1ccc(N(C)C)cc1C(C)C	-2	92*	0	11
COc1ccc(N/N=C/c2c(O)n(-c3cccc(C)c3)c(=O)[nH]c2=O)cc1	0	99*	216	17
Cc1cc(/C=C2\C(=O)NC(=O)N(c3cccc(F)c3)C2=O)c(C)n1-c1ccc(C(=O)O)c(Cl)c1	-1	45	11	2
CC(=O)C1(c2ccccc2)CCN(C(=O)C2CCC(=O)N(CCc3cccc(F)c3)C2)CC1 (stereo not given)	0	-3	8	-2
Cc1ncc(CN2CCCC(C(=O)c3sccc3C)C2)s1 (stereo not given)	0	-7	5	-3
N#Cc1c(/N=C/c2c(O)n(Cc3ccco3)c(=O)[nH]c2=O)sc2c1CCCC2	0	82*	-22	19
Cc1[nH]c2ccc(O)cc2c1CCN	/	96*	-17	/
CNC(=S)N1CCN(CCN=Cc2c(O)n(-c3ccc(C)cc3)c(=S)[nH]c2=O)CC1	0	/	-5	3
Cc1ncc(CN2CCCC(C(=O)c3cccc(OC(C)C)c3)C2)s1 (stereo not given)	0	-10	295*	17
SMILES	HIF activator	ALR H2O2 inh	SUMO Mot1 rescue	AI-2 QS modul
CC1CCCN(CC(=O)N2CCCc3ccccc32)C1 (stereo not given)	0	0	13	7
COC(=O)C1=C(c2ccc(F)cc2OCc2ccccc2)C[C@@H]2CC[C@H]1N2C(=O)NC1Cc2ccccc2C1	/	-5	9	/
Cc1ccc(-c2ccc(=O)n(CC(=O)N3CCC4(CC3)OCCO4)n2)cc1	0	-5	-15	10
CN1C(=O)/C(=C\c2ccc(N3CCCCCC3)cc2)C(=O)NC1=S	0	-12	-7	25
Cc1ccc(N2C(=O)NC(=O)/C(=C\c3cc(C)n(-c4ccc(C(=O)O)cc4)c3C)C2=O)cc1	0	97*	1	39
O=C(O)CCn1cc(C=C2C(=O)NC(=O)NC2=O)c(-c2cc3ccccc3oc2=O)n1	-1	97*	38	18
